Marburg entry: Marburg virus entry inhibition | Potency, µM (doses to about 49.2 µM), actives largely listed as inhibitors | actives 6.5% (n = 18,000) | AID 720532 | Marburg virus pseudotype entry/binding inhibition, cell-based
Lassa entry: inhibitors of Lassa virus binding or entry into cells; Potency, µM (titrated, usually from 49.2 µM), usual class: inhibitors; Lassa virus pseudotyped entry inhibition, cell-based qHTS; actives 4.1% (n = 18,000)
Large screens that a line does not name were inactive; ! = not confirmed by another sample. Most compounds without a hit are left out; they make up all but 8% or so of the library. Calls come from the whole dose curve; tested in HEK293 cells.

NCCC[C@@H](CC(=O)N[C@@H]1CCNC[C@H]1C(=O)N[C@H](CC(=O)N[C@@H](CCC(=O)O)CC(=O)O)Cc1c[nH]c2ccccc12)NC(=O)C[C@H](Cc1ccccc1)NC(=O)[C@@H]1CCCC[C@H]1N	none
CN1N=C(C(=O)N2CCOc3ccc(CN4CCCC(C(=O)c5cccnc5)C4)cc3C2)CCC1=O (configuration not stated)	none
Oc1cc2c(cc1O)[C@H]1c3ccccc3CN[C@H]1CC2	Marburg entry 25.1µM, Lassa entry inconclusive
Cc1cc(-c2ccc(N=Nc3ccc4c(S(=O)(=O)O)cc(S(=O)(=O)O)c(N)c4c3O)c(C)c2)ccc1N=Nc1ccc2c(S(=O)(=O)O)cc(S(=O)(=O)O)c(N)c2c1O	Lassa entry inconclusive
CN(C)c1ccc(/C=C2\C(=O)Nc3ccccc32)cc1	Lassa entry 14µM
COc1ccc(OC)c(CN2C[C@H](Sc3ccc(F)cc3)C[C@H]2C(=O)N(C)C)c1	none
CS(=O)(=O)Nc1ccc(Cc2noc(-c3ccc4[nH]cc(CCN)c4c3)n2)cc1	Lassa entry inconclusive
Cc1ccc(CN2C(=O)C[C@@H](NS(=O)(=O)c3ccc4ccccc4c3)C/C=C\C2c2ccc(C)cc2)cc1 (some centres not stated)	none
COC(=O)C1(C(=O)OC)C/C=C\Cc2ccccc2[C@@H]1C[N+](=O)[O-]	Lassa entry 0.251µM!
CC[C@H]1OC(=O)[C@H](C)[C@@H](O[C@H]2C[C@@](C)(OC)[C@@H](O)[C@H](C)O2)[C@H](C)[C@@H](O[C@@H]2O[C@H](C)C[C@H](N(C)C)[C@H]2O)[C@](C)(O)C[C@@H](C)[C@@H]2N[C@@H](COCCOC)O[C@@H]([C@H]2C)[C@]1(C)O	Marburg entry 7.08µM
CN(C)c1ccc(/C=C2/C(=O)Nc3ccccc32)cc1	Marburg entry 8.9µM, Lassa entry inconclusive
COP(=S)(OC)Oc1ccc([N+](=O)[O-])cc1	Marburg entry 11µM, Lassa entry inconclusive
CC1=C2C3OC(=O)[C@H](C)[C@H]3CC[C@@]2(C)C=CC1=O (some centres not stated)	none
CCCCCCCCCCCCCCCC[N+](C)(C)C	Marburg entry 8.9µM!, Lassa entry inconclusive
O=C1/C(=C\c2ccc(O)c(O)c2)Oc2cc(O)ccc21	none
O=C(O)c1cc(O)c(O)c(O)c1	Marburg entry 3.16µM, Lassa entry 11.2µM
CC(C)ON(CC(=O)NO)S(=O)(=O)c1ccc(-c2ccccc2)cc1	none
CC(C)CCON=O	none
COc1ccc2c(CN3CCN(C(C)=O)CC3)cc(=O)oc2c1	none
O=C(OC1CNC(C#Cc2cc3ncnc(Nc4ccc5c(cnn5Cc5ccccc5)c4)c3s2)C1)N1CCOCC1 (configuration not stated)	Marburg entry inconclusive, Lassa entry 0.397µM
COc1ccc(-c2cc(C)cc3c2OC(CNC(=O)/C=C/c2ccncc2)C3)nn1 (configuration not stated)	none
CC(C)CCCC1(C)C=Cc2c(O)c3c(c(CCC(C)C)c2O1)OC12C(CC4CC1C(C)(C)OC2(CCC(C)C(=O)O)C4O)C3=O (configuration not stated)	none
COC(=O)[C@@H](N)CSC/C=C(\C)CC/C=C(\C)CCC=C(C)C	none
Cc1nc2cc(NC(=O)[C@@H]3C[C@@H](Sc4ccccn4)CN3Cc3ccc(F)cc3F)ccc2s1	none
Cc1ccccc1-c1nccc(-n2ccnc2)n1	none
C=C[C@@H](C)[C@](C)(O)c1ccccc1	none
COP(=S)(OC)Oc1ccc(Sc2ccc(OP(=S)(OC)OC)cc2)cc1	Lassa entry inconclusive
CC[C@@]12CCCN3CCc4c(n(c5ccccc45)[C@](O)(C(=O)OC)C1)[C@H]32	Marburg entry inconclusive
CCc1cccc(N(C)C(N)=Nc2cccc3ccccc23)c1	Marburg entry 28µM, Lassa entry inconclusive
CCON=O	Lassa entry 10µM
C[C@H]1C[C@@H](C)C(=O)[C@@H]([C@H](O)CC2CC(=O)NC(=O)C2)C1	Marburg entry 1.1µM, Lassa entry 3.5µM
CSCC[C@H](C=O)NC(=O)[C@H](CC(C)C)NC(=O)[C@H](CC(C)C)NC(C)=O	Marburg entry inconclusive
CN(C)CCN(C)C1CN(C2CCCC2)S(=O)(=O)C1 (configuration not stated)	none
COc1cc(/C=C(\C#N)C(N)=O)cc(CSc2nc3ccccc3s2)c1O	none
Cc1cnc(CNc2nc(-c3ccc4c(c3)OCO4)nc3ccccc23)cn1	none
CCCS(=O)(=O)NCc1c(C)ncc2c1CCN(C(=O)c1cccc(-c3ccccc3F)c1)C2	Lassa entry inconclusive
CCCC(C)(C)C(=O)Nc1ccc(Cl)cc1	none
COc1ccc(-c2nc3cc(C)ccc3cc2CN(C(=O)c2ccco2)C2CC2)cc1OC	none
CCCCCCCCCCCCCCCC[N+](C)(C)CC	Marburg entry 10µM, Lassa entry 16µM
OCc1c[nH]c2ccccc12	Marburg entry 31.6µM!, Lassa entry 31.6µM!
COC[C@@H](O)[C@H]1OCc2ccccc2[C@H]1C=Cc1ccccc1	none
O=P(O)(O)O	Marburg entry 6.31µM, Lassa entry 35.5µM
CSc1nnc(SC)nn1	none
CCCN(CCC)Cc1cc(=O)oc2cc(C)ccc12	none
Cc1ccccc1	none
CC(=O)OC[C@H]1O[C@@H](n2ncc(=O)[nH]c2=O)[C@H](OC(C)=O)[C@@H]1OC(C)=O	Marburg entry 2µM, Lassa entry 1.6µM
CC(=O)O[C@H]1C[C@H](O[C@H]2[C@@H](O)C[C@H](O[C@H]3[C@@H](O)C[C@H](OC4CC[C@@]5(C)C(CC[C@@H]6[C@@H]5CC[C@]5(C)[C@@H](C7=CC(=O)OC7)[C@@H](O)C[C@]65O)C4)O[C@@H]3C)O[C@@H]2C)O[C@H](C)[C@H]1O[C@@H]1O[C@H](CO)[C@@H](O)[C@H](O)[C@H]1O (some centres not stated)	Marburg entry inconclusive, Lassa entry 2.8µM
CCOC(=O)C=C1CN(Cc2ccc(OC)cc2)S(=O)(=O)c2ccccc21	Marburg entry inconclusive
O=C(O)c1ccccc1Cc1ccccc1	none
CCNc1nc(Cl)nc(NCC)n1	none
Cc1cccc(C)c1OC[C@H](C)N	Marburg entry inconclusive
C[C@@]12CCC(O)C[C@H]1CCC1C2CC[C@]2(C)C(=O)CCC12 (some centres not stated)	none
CN1[C@@H](COCc2ccccc2)C=CS1(=O)=O	none
NCCNS(=O)(=O)c1ccc(Cl)c2ccncc12	none
